About 83,000 compounds went through this panel and 20% of them were active in at least one assay; those are over-represented in the sample as a whole.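 Cell lines were cultured in 96-well plates, exposed to a single compound concentration, and assessed for percent growth 48 hours later.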 Values without a mark were called inactive. Active and inactive are the calls of the source.
System: HCT-116 colon
Assay: NCI-60 one-dose screen, 48 h (100 = growth as untreated, 0 = no growth, -100 = all killed)
Conditions: 10 µM unless noted
Description: Growth inhibition of the HCT-116 human tumor cell line is measured as a screen for anti-cancer activity. Cells are grown in 96 well plates and exposed to the test compound for 48 hours. Compounds are tested at a single concentration, which is 10^-5 M for most compounds. The reported endpoint is percent growth (GI% or GIPRCNT), where numbers from 0 - 100% represent growth inhibition, and numbers from -100% - 0 represent cell death. For example, a value of 40 represents 60% growth inhibition. A value of 0 means no net growth occurred over the course of the experiment. A value of -40 indicates 40% of cells at the beginning of the experiment died by the end of the experiment. A value of -100 means all cells are dead at the end of the experiment.
NCI-60 Human Tumor Cell Lines Screen was performed using the standard one-dose NCI protocol, which is described in more detail at https://dtp.cancer.gov/discovery_development/nci-60/default.htm.
Compounds with GIPRCNT values below 10 were considered active. Activity score was based on GIPRCNT using the following formula: […]
Score is 0 for GIPRCNT values of 100 or above, 50 for GIPRCNT values of 0, and 100 for GIPRCNT values of -100.

SMILES | growth
N#Cc1c(-c2ccccc2)nc(SCC(O)CN2CCOCC2)nc1N1CCOCC1 (stereo not given) | 57.5%
O=C(O)c1cn(C2CC2)c2cc(N3CCN(C(=O)Nc4nc(-c5ccc(Br)cc5)cs4)CC3)c(F)cc2c1=O | 18.5%
CCc1ccc(CCC(=O)Nc2ncc(Cc3ccccc3)s2)o1 | 23.4%
CC1(C)CC[C@]2(C(=O)N[C@H](CO)Cc3ccccc3)CC[C@]3(C)C(=CC[C@@H]4[C@@]5(C)CCCNC(C)(C)[C@@H]5CC[C@]43C)[C@@H]2C1 | 44.4%
CC/C=C\CCC/C=C1/C(=O)C=C[C@@H]1C/C=C\CCCC(=O)OC | -52.4% (active)
O=C(CCCCCCN1CC(=O)N2[C@H](c3ccc(Br)cc3)c3[nH]c4ccccc4c3C[C@@H]2C1=O)NO | 14.8%
COc1ccc2cc(-c3ccnc4c(N=Nc5ccc(Cl)cc5)c(N)nn34)ccc2c1 | 99.7%
COc1cc(NC(=O)c2cncnc2Nc2ccc3c(ccn3Cc3ccccn3)c2)cc(OC)c1 | 18.2%
CN(CCCNC(=O)Cc1ccc2ccc3cccc4ccc1c2c34)CCCNc1cc(-c2ccc3ccccc3c2)nc2ccccc12 | -85.4% (active)
CCCC(CC)(C(=O)Nc1ccc2nc(C)cc(N)c2c1)C(=O)Nc1ccc2nc(C)cc(N)c2c1 | 85.2%
COc1cc(/C=N/Nc2ccc(Br)cc2)cc(OC)c1OC | 60.8%
C=C1C(=O)O[C@H]2[C@H]1CC/C(COC(=O)/C=C/C(=O)OC/C1=C/CC[C@@]3(C)O[C@H]3[C@H]3OC(=O)C(=C)[C@@H]3CC1)=C\CC[C@@]1(C)O[C@@H]21 | 2.7% (active)
CC(C)N1C(=O)/C(=c2\sc3n(c2=O)C2C(NN=3)N(C)C(=O)N2C)c2ccccc21 (stereo not given) | 51.4%
CC1=CCC(OC(=O)C(C)(C)CC(O)(C(C)O)C(O)C2(C)C=CC(Cc3ccc(C(C)C)cc3)(C(C)C)CC2)(C(C)C)CC1 (stereo not given) | 93.7%
CCN1C(=O)N(CC)C2C1NN=c1s/c(=C\c3ccc(C(F)(F)F)cc3)c(=O)n12 (stereo not given) | 9.6% (active)
CC(=O)ON1CCCC(P(=O)(OCCSC(=O)C(C)(C)C)OCCSC(=O)C(C)(C)C)C1=O (stereo not given) | 10.5%
COc1cc(/C=C/C(=O)c2ccc(-n3cc(CN4CCN(c5cc6c(cc5F)c(=O)c(C(=O)O)cn6C5CC5)CC4)nn3)cc2)ccc1O | -53.4% (active)
Cc1nn(-c2cc(NC3CCC(O)CC3)c3c(=O)[nH]c(CCC(F)(F)F)cc3c2)c2c1C(=O)CC(C)(C)C2 (stereo not given) | 38%
N#C/C(=C\c1cn(Cc2ccccc2)c2ccccc12)C(=O)Nc1ncc(Cc2ccccc2Cl)s1 | 0.288% (active)
CC1(C)N=C(N)N=C(N)N1c1cccc(CCc2ccccc2)c1 | 19.8%

SMILES | growth
CS(=O)(=O)Nc1cc(-c2ccc3ncc(C#N)c(Nc4ccc(F)c(Cl)c4)c3c2)cnc1Cl | 4% (active)
COc1ccc(/C=C/C(c2cc(OC)c(OC)c(OC)c2)n2cncn2)cc1 (stereo not given) | 22%
Nc1ccc(-c2csc(-n3[nH]c(=O)ccc3=O)n2)cc1 | 94%
C[C@]1(O)CC(=O)[C@]2(O)C3=C(C=C[C@]2(O)C1)C(=O)c1c(O)cccc1C3=O | -32.1% (active)
COc1ccc(/C=C(/c2ccccc2)[N+](=O)[O-])c(OC)c1 | -42.8% (active)
[2H]C([2H])([2H])Oc1ccc(F)cc1/C=C/C(=O)/C=C(/C=C/c1cc(F)ccc1OC([2H])([2H])[2H])OB(F)F | 43.2%
CCC1S/C(=N\N=C(\C)c2cc3cc(Cl)ccc3o2)N(c2ccccc2)C1=O (stereo not given) | 84.2%
CC1=C2[C@@H](CC1)[C@]1(C)O[C@@](C3CCCCC3)(C[C@H]1OC(=O)CO)[C@H]2OC(=O)/C=C/c1ccccc1 | 76.3%
CCN1CCN(CC(=O)Nc2nc3ccc(NCc4ccc(F)cc4)cc3s2)CC1 | 70.9%
O=C(CN1CCN(c2cc3c(cc2F)c(=O)c(C(=O)O)cn3C2CC2)CC1)N/N=C/c1ccco1 | 97.1%
O=C(Cc1cccc(OC(F)(F)F)c1)Nc1ccc(CCCCc2nnc(NC(=O)Cc3ccccn3)s2)nn1 | 40%
COc1ccc2c(c1)c(/C(O)=C1\COC(=O)C1=O)cn2Cc1ccc(F)cc1 | 104%
O=C(NCc1cccc(CNC(=O)Nc2nc3ccccc3[nH]2)c1)Nc1nc2ccccc2[nH]1 | -82.4% (active)
O=C1c2ccccc2C(=O)c2c1c(C(=O)NCc1ccccc1)c1ccccn21 | 97.1%
CN1CCN(c2ccc3nc4c(nc3c2C(F)(F)F)C(=O)c2ncccc2C4=O)CC1 | 0.984% (active)
COc1ccc(/C=C/c2c(C(=O)/C=C/c3ccccc3)c(C)nc3ccccc23)cc1 | -70.1% (active)
N#Cc1c(Nc2ccc(N3CCOCC3)cc2)nc(SCC(=O)c2ccc(Br)cc2)nc1-c1ccccc1 | 87.9%
O=S1(=O)C=C(c2ccccc2)C(c2ccccc2)=C1 | -74.8% (active)
Cc1ccc(-c2csc(N(C(=O)N3CCN(c4cc5c(cc4F)c(=O)c(C(=O)O)cn5C4CC4)CC3)c3ccccc3)n2)cc1 | 6.17% (active)
CN(Cc1ccccc1)c1nc(Cl)c(C2CC(c3ccccc3)=NN2c2ccccc2)s1 (stereo not given) | 77.7%
